This is a sample that favours compounds with a hit; in the whole collection about 0.51% have one here.
E coli growth-1 – inhibitors of Escherichia coli growth; OD600, 23 h; stronger effect = lower value; OD600 absorbance (no concentration beside the values); 0.21% of 330,000 active; AID 1053175;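 active = OD600 absorbance below the run mean of sample wells minus 3.6 SD, in any replicate, cut at about 0.56 in these data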
Tat export inh – blocks Tat-dependent protein export in E. coli | inhibition, % at 10 µM | 0.036% of 340,000 active | E. coli MC4100 TorA-mCherry Tat export, fluorescence;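 active = mean replicate inhibition at least 50% and at least half of replicates individually reaching 50%; inconclusive = only one of the two criteria met; inactive = neither criterion met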;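 also: exported cargo escapes ClpAP degradation while cytoplasmic cargo is degraded and loses fluorescence; 0% = median of neutral control wells and 100% = median of NaSCN control wells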
phage Ecoli inh – E. coli growth loss with phage present | inhibition, % at 11.9 µM | growth absorbance | 0.26% of 360,000 active | AID 651602; in the data active = inhibition above about 11%
E coli growth-2 – bacterial growth inhibition, counter-screen for AddAB inhibitors; inhibition, % at 11.9 µM; E. coli V3065 growth, OD600 absorbance, 18 h; 0.27% of 330,000 active;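 active = inhibition above the campaign's mean inhibition across all tested compounds plus 3 SD, cut at about 9.9% in these data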;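 also: uninfected addAB+ strain grown without phage in ampicillin broth; 0% = DMSO wells and 100% = ciprofloxacin 0.95 µg/ml wells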
AddAB inh – less growth of phage-infected E. coli with AddAB; E. coli expressing H. pylori AddAB, absorbance growth; inhibition, % at 11.9 µM; 0.29% of 330,000 active; AID 435030; in the data active = inhibition above about 12%;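 also: 0% = vehicle wells of infected cells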
RecBCD conf – confirmation: growth loss of phage-infected RecBCD+ E. coli (RecBCD inhibitor screen) | shares compounds with phage Ecoli inh | E. coli V66 + T4 2- phage, growth OD | inhibition, % at 11.9 µM | 45% of 890 active | AID 651982;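 active = mean inhibition over triplicates exceeding the hit threshold derived in the original primary screen, cut at about 11% in these data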
Ecoli viability – counter-screen for RecBCD inhibitors: inhibitors of bacterial viability | shares compounds with phage Ecoli inh | E. coli viability, absorbance (OD) growth | inhibition, % at 11.9 µM | 29% of 890 active | AID 651983; in the data active = inhibition above about 20%;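 also: E. coli strain V66 grown with compound alone and no phage infection; 0% = bacteria with DMSO vehicle only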
AddAB counter – growth loss of phage-infected AddAB E. coli, RecBCD counter-screen. shares compounds with phage Ecoli inh. E. coli expressing H. pylori AddAB + T4 phage, OD growth; gene 2 mutant T4, recBCD-deleted host. inhibition, % at 11.9 µM. 45% of 890 active;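 active = mean inhibition above the solvent-only control wells' mean plus 3 SD, cut at about 22% in these data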;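 also: higher means less bacterial growth from phage killing when AddAB is blocked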
An asterisk follows results filed as active; ? = inconclusive; . = no result given; ! = a repeat was not active.

SMILES	E coli growth-1	Tat export inh	phage Ecoli inh	E coli growth-2	AddAB inh	RecBCD conf	Ecoli viability	AddAB counter
Cc1cccc(N=Nc2ccc(O)c3ncccc23)c1	0.72	2	16*	6	9	5	7	5
O=C(Oc1c(CN2CCOCC2)cc(Cl)c2cccnc12)c1ccccc1	0.68	16	3	-2	-3	.	.	.
Cc1ccnc2c1ccc1ccccc12	0.6	0	3	2	2	.	.	.
COc1ccc(NC(=O)c2ccc(Br)o2)cc1	0.66	-18	4	2	5	.	.	.
NS(=O)(=O)c1ccc(N=Nc2ccc(O)c3ncccc23)cc1	0.7	-2	1	4	6	.	.	.
COc1ccc(C)cc1N=Nc1ccc(O)c2ncccc12	0.73	-7	18*	.	.	6	8	19
COc1ccccc1NC(=O)CN(Cc1ccco1)C(=O)c1ccc(=O)[nH]c1	0.69	-3	2	-1	0	.	.	.
O=C(c1cccc(C(F)(F)F)c1)N1CCc2c([nH]c3ccccc23)C1C(F)(F)F (stereo not given)	0.69	15	75*	0	3	0	-1	2
C=CCOC(=O)C(=O)C=Cc1coc2ccccc2c1=O	0.68	.	.	.	.	.	.	.
Oc1ccc(N=Cc2ccc(O)c(O)c2)cc1	0.68	-6	.	0	1	.	.	.
NS(=O)(=O)c1ccc(NC(=S)Nc2ccc(S(=O)(=O)Nc3nccs3)cc2)cc1	.	.	11*	.	.	3	3	8
CC(=NN1CC(=O)NC1=O)c1ccc([N+](=O)[O-])o1	0.13*	3	50*	.	.	24*	44*	103*
Cc1ccc(C(=O)N/N=C\c2ccc(-c3ccc([N+](=O)[O-])cc3)o2)cn1	.	1	4	0	0	.	.	.
CCCCn1c(CNC(=O)Cc2ccccc2)nc2ccccc21	0.7	-3	100*	-1	0	-3	-3	3
C(=NN1CCN(c2ccccn2)CC1)c1ccco1	0.64	.	.	.	.	.	.	.
O=C(NC(c1ccccc1)c1c(O)ccc2ccccc12)c1ccccc1Cl (stereo not given)	0.72	6	4	0	3	.	.	.
Cc1c(OC(C)C(=O)N[C@H](C(=O)O)c2ccccc2)ccc2c3c(c(=O)oc12)CCCC3 (stereo not given in full)	0.74	-1	2	-1	3	.	.	.
CC(CC(=O)NCc1ccco1)=NNC(=O)Cc1ccccc1	0.75	.	.	.	.	.	.	.
CC(C)(C)OC(=O)CC1CC=CCC(CC(=O)NC(CO)Cc2ccccc2)C(=O)NCC(c2ccccc2)OC1=O (stereo not given)	0.66	.	.	.	.	.	.	.
Cc1ccc2ccc(C(Nc3ccccc3)c3ccc(Cl)cc3)c(O)c2n1 (stereo not given)	.	.	12*	.	.	1	3	2
Cc1ccc(-c2[nH]c3cc(C(N)=O)ccc3c(=O)c2O)cc1	.	-9	3	-4	2	.	.	.
CC(=O)NCCCc1nc2ccccc2n1Cc1ccccc1F	0.65	1	22*	1	3	-2	-1	-1
CCCn1c(SCC(=O)NC2CCCC2)nnc1-c1ccccn1	0.67	-3	38*	0	-1	-2	-1	3
CC(=NNC(=O)c1cccnc1)c1cccc([N+](=O)[O-])c1	0.68	.	.	.	.	.	.	.
Cc1noc(NS(=O)(=O)c2ccc(N)cc2)c1C	0.66	-2	11*	8	10	3	2	23*
SMILES	E coli growth-1	Tat export inh	phage Ecoli inh	E coli growth-2	AddAB inh	RecBCD conf	Ecoli viability	AddAB counter
Nc1nc(=O)n(C2OC(CO)C(O)C2O)cc1F (stereo not given)	.	.	21*	.	.	26*	21*	53*
C#CCOCCOCCOCCNc1nc(N2CCN(C(=O)C(C(C)O)n3cc(CCCCN)nn3)CC2)nc(N2CCN(C(=O)C(C(C)CC)n3cc(CCCCN)nn3)CC2)n1 (stereo not given)	0.71	.	.	.	.	.	.	.
O=[N+]([O-])c1ccc(-c2nc(Cl)c3c(n2)CCCC3)o1	.	.	97*	.	.	76*	97*	100*
CC(=O)NN1C(=O)c2ccccc2NC1c1cccc([N+](=O)[O-])c1 (stereo not given)	0.66	4	2	0	1	.	.	.
COC(=O)Cn1ccnc1[N+](=O)[O-]	.	.	16*	.	.	5	5	90*
COc1cccc(-c2cnc(C(O)c3cccc(OC)c3)[nH]2)c1 (stereo not given)	.	.	11*	.	.	3	6	-10
NC(=O)NN=Cc1c(Sc2nnnn2-c2ccccc2)nc2ccccn2c1=O	0.71	.	.	.	.	.	.	.
CN(C)c1ccc(Sc2ccc3nc(N)nc(N)c3c2)cc1	.	.	99*	.	.	64*	68*	82*
CCCOc1ccc(CNC(=O)c2ccc3nc(N4CCOCC4)sc3c2)cc1	0.75	-12	25*	-1	-1	-1	0	4
CCNS(=O)(=O)c1ccc(NC(=O)Cn2nc(C(F)(F)F)cc2C)cc1	0.69	-10	12*	11*	11	5	6	7
c1nc(SSc2ncnc3nc[nH]c23)c2[nH]cnc2n1	.	-20	24*	.	.	58*	58*	75*
Cc1cn([C@H]2C=C[C@@H](CO)O2)c(=O)[nH]c1=O	0.65	4	22*	3	7	16*	7	51*
NC(Cc1ccc([N+](=O)[O-])cc1)=NOC(=O)c1ccc2ccccc2c1	0.77	.	.	.	.	.	.	.
NC(=S)NN=Cc1nccc2c(C(F)(F)F)cccc12	.	.	16*	.	.	18*	21*	22*
CCOc1ccc2ccccc2c1C=NNC(=O)c1ccncc1	0.66	.	.	.	.	.	.	.
CC1CN(C(C)CO)C(=O)c2cccc(NC(=O)Cc3ccccc3)c2OC1CN(C)Cc1ccncc1 (stereo not given)	0.68	.	.	.	.	.	.	.
COC(=O)c1ccc(N2NC(=O)C(=Cc3ccc(-c4ccc(Cl)c(C(=O)O)c4)o3)C2=O)cc1	0.68	.	.	.	.	.	.	.
CO[C@@]1(NC(=O)Cc2cccs2)C(=O)N2C(C(=O)O)=C(COC(N)=O)CS[C@@H]21	.	-16	27*	-2	-1	94*	104*	101*
Oc1ccc(/C=N/Nc2ccc(Cl)nn2)c(O)c1O	.	-3	11*	3	2	3	2	21*
CN(C)c1ccc(-c2cc(O)c3ncccc3c2)cc1	.	-9	14*	11*	7	1	2	1
CN1CCN(Cc2cc(COCc3ccccc3)c3cccnc3c2O)CC1	.	13	7	0	8	.	.	.
Cc1cc(C)cc(C(O)c2ncc(-c3ccc4ccccc4c3)[nH]2)c1 (stereo not given)	.	.	18*	.	.	12*	15	26*
CCOC(=O)c1c[nH]c2c([N+](=O)[O-])cc(OC)cc2c1=O	0.45*	-2	12*	.	.	6	10	44*
COc1ccc(CCc2cc(OC)c(OC)c(OC)c2)cc1	.	4	0	.	.	.	.	.
COc1ccc(N(C)S(=O)(=O)c2ccc(Cl)c(C(=O)NNC(=O)c3ccccc3O)c2)cc1	0.63	-5	12*	.	.	4	5	10
